Experimental data taken from PubChem BioAssay (EPA / NIEHS).
Results filed as inconclusive are left out. Calls of active or inactive are those of the source. The calls were made as follows, unless noted: active = hit-call score of the fitted dose curve at least 0.9, where 1 is the maximum; inactive = score below 0.9.

What was measured:
[1] = CCTE_Shafer_MEA_dev_firing_rate_mean: CCTE's Neural Network Formation Assay for Mean Firing Rate, Shafer Lab (AID 2284031);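 also: curve fitted for loss of firing so AC50 reflects decreased mean firing rate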
Procedure, shortened: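 Extracellular spike frequency, AUC over DIV 5–12 recordings, in rat cortical neuron MEA cultures dosed from plating; loss direction vs DMSO.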

[2] = CCTE_Shafer_MEA_dev_active_electrodes_number: CCTE's Neural Network Formation Assay for Number of Active Electrodes, Shafer Lab (AID 2284040; active = hit-call score of the fitted dose curve at least 0.9, where 1 is the maximum;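 also: potency for loss of active electrodes versus DMSO so lower counts are hits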)
Procedure, shortened: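 Developing rat cortical networks on MEAs, exposed DIV 0–12. Value is the AUC of active-electrode counts (≥5 spikes/min) from days 5, 7, 9, 12, relative to DMSO.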

[3] = CCTE_Shafer_MEA_dev_burst_rate: CCTE's Neural Network Formation Assay for Burst Rate, Shafer Lab (AID 2284042)
Procedure, shortened: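 Primary rat cortical neurons on PEI-coated 48-well MEA plates (laminin added with cells at plating) (16 electrodes/well), exposed from plating to day 12, dosing renewed at DIV 5 and 9. Burst rate averaged over active electrodes, recorded DIV 5, 7, 9, 12, summarized as AUC; loss versus DMSO.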

[4] = CCTE_Shafer_MEA_dev_bursting_electrodes_number: CCTE's Neural Network Formation Assay for Number of Bursting Electrodes, Shafer Lab (AID 2284043; active = hit-call score of the fitted dose curve at least 0.9, where 1 is the maximum;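 also: potency is for loss of bursting electrodes relative to DMSO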)
Procedure, shortened: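 Rat cortical primary neurons, 48-well MEA, 16 electrodes/well; dosing DIV 0–12, re-dosed with full media change DIV 5, 9. Recordings DIV 5/7/9/12, AxIS adaptive spike detector; bursting electrode = ≥1 burst/2 min. AUC across days; loss of signal vs DMSO.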

[5] = CCTE_Shafer_MEA_dev_burst_duration_mean: CCTE's Neural Network Formation Assay for Mean Burst Duration, Shafer Lab (AID 2284045)
Procedure, shortened: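 Rat cortical cultures, 1.5 x 10^5 cells/well with laminin drop; continuous dosing days 0–12, media plus treatment refreshed DIV 5, 9. AxIS adaptive spike detection; mean single-electrode burst duration, AUC over four recordings, negative direction vs DMSO.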

[6] = CCTE_Shafer_MEA_dev_inter_network_spike_interval_mean: CCTE's Neural Network Formation Assay for Mean Inter-network Spike Interval, Shafer Lab (AID 2284047)
Procedure, shortened: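 Primary rat cortical neurons on 16-electrode MEA wells, exposed from plating day 0 through DIV 12, compound renewed at DIV 5 and 9 media changes. Mean interval between network-spike peaks recorded DIV 5, 7, 9, 12; collapsed as trapezoidal AUC, fitted downward versus DMSO.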

[7] = CCTE_Shafer_MEA_dev_network_spike_number: CCTE's Neural Network Formation Assay for Number of Network Spikes, Shafer Lab (AID 2284048);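 also: synchronized bursts across electrodes counted on days 5 7 9 12 and integrated as AUC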
Procedure, shortened: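 Rat cortical primary cultures on 48-well MEA (16 electrodes/well); continuous exposure DIV 0–12, full medium and treatment exchange DIV 5, 9. Readout: network spike count, AxIS adaptive detection, recordings DIV 5/7/9/12 collapsed to AUC; loss-of-signal fit, DMSO baseline.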

[8] = CCTE_Shafer_MEA_dev_network_spike_peak: CCTE's Neural Network Formation Assay for Mean Number of Electrodes in Network Spike, Shafer Lab (AID 2284049);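 also: fitted for loss of signal meaning fewer electrodes in network spikes than DMSO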
Procedure, shortened: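 Network-spike peak electrode count from recordings on days 5, 7, 9 and 12 was combined as trapezoidal area under the curve. Rat cortical cultures were treated continuously from plating, with compound renewed at each feed (DIV 5, 9); fits versus DMSO.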

[9] = CCTE_Shafer_MEA_dev_spike_duration_mean: CCTE's Neural Network Formation Assay for Mean Spike Duration, Shafer Lab (AID 2284051);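 also: mean network spike duration pooled as area under curve over DIV 5 to 12 recordings; potency for a decrease in mean network spike duration versus DMSO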
Procedure, shortened: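 Primary rat cortical neurons on 16-electrode MEA wells (PEI-coated, laminin in plating drop), exposed from plating through DIV 12 with compound renewed at DIV 5 and 9. Mean network-spike duration recorded DIV 5, 7, 9, 12; trapezoidal AUC across days, DMSO baseline.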

[10] = CCTE_Shafer_MEA_dev_network_spike_duration_std: CCTE's Neural Network Formation Assay for Standard Deviation of Network Spike Duration, Shafer Lab (AID 2284052);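 also: area under curve of spike duration SD across recording days 5 to 12; hits are decreases in network spike duration SD versus DMSO vehicle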
Procedure, shortened: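 Primary rat cortical neurons on PEI-coated 16-electrode MEA wells, exposed from plating day 0 through day 12 with compound renewed at DIV 5 and 9. Network spike duration SD recorded on days 5, 7, 9, 12, collapsed as trapezoidal AUC; loss-of-signal fit versus DMSO.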

[11] = CCTE_Shafer_MEA_dev_per_network_spike_spike_number_mean: CCTE's Neural Network Formation Assay for Mean Number of Spikes in a Network Spike, Shafer Lab (AID 2284053);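 also: fitted as decrease in spikes per network spike relative to DMSO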
Procedure, shortened: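 Primary rat cortical neurons on 48-well, 16-electrode MEA plates were exposed from plating to DIV 12, with dosing renewed on DIV 5 and 9. Spikes per network spike (0.05 s peak window) were recorded on DIV 5, 7, 9 and 12 and collapsed as trapezoidal AUC versus DMSO.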

[12] = CCTE_Shafer_MEA_dev_per_network_spike_spike_percent: CCTE's Neural Network Formation Assay for Percent of Spikes in a Network Spike, Shafer Lab (AID 2284054)
Procedure, shortened: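 Read-out: percent of spikes falling in a 0.05 s window at network-spike peak, from spontaneous MEA recordings on days 5, 7, 9 and 12; trapezoidal AUC; loss of signal versus DMSO. Rat cortical cultures, compound present throughout.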

[13] = CCTE_Shafer_MEA_dev_LDH: CCTE's Lactate Dehydrogenase Assay for Cytotoxicity in the Neural Network Formation Assay, Shafer Lab (AID 2284068; active = hit-call score of the fitted dose curve at least 0.9, where 1 is the maximum;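 also: exposure for twelve days from plating with re-dosing on DIV 5 and 9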)
Procedure, shortened: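 Primary rat cortical neurons were plated on PEI/laminin MEA plates and exposed from day 0 for twelve days, with compound renewed at DIV 5 and 9. Cytotoxicity was determined by spectrophotometric LDH assay relative to DMSO.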

[14] = CCTE_Shafer_MEA_dev_AB: CCTE's Alamar Blue Assay for Cytotoxicity in the Neural Network Formation Assay, Shafer Lab (AID 2284083; active = hit-call score of the fitted dose curve at least 0.9, where 1 is the maximum;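 also: twelve days of exposure from plating with re-dosing on DIV 5 and 9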)
Procedure, shortened: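 Primary rat cortical neurons on PEI-coated 48-well MEA plates, 1.5 x 10^5 cells/well in laminin drop; compound exposure from day 0 of plating for twelve days, renewed at medium changes on DIV 5 and 9. Viability read as resazurin reduction by fluorescence, relative to DMSO.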

[15] = CCTE_Shafer_MEA_dev_mutual_information_norm: CCTE's Neural Network Formation Assay for Mutual Information Normalization, Shafer Lab (AID 2284091)
Procedure, shortened: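 Neurons from rat cortex were seeded at 1.5 x 10^5 cells/well onto PEI-coated MEAs in a laminin drop, then exposed to compound from day 0 for twelve days. Network recordings on four days gave mutual information, summarised by AUC relative to DMSO.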

[16] = CCTE_Shafer_MEA_dev_correlation_coefficient_mean: CCTE's Neural Network Formation Assay for Mean Correlation Coefficient, Shafer Lab (AID 2284093);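 also: well mean pairwise spike train correlation integrated as AUC over recording days 5 to 12; potency fitted for loss of correlation relative to DMSO vehicle wells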
Procedure, shortened: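 Spontaneous activity recorded on days 5, 7, 9 and 12 post-plating; pairwise spike correlations are averaged across active electrodes and collapsed to an area-under-curve. Rat cortical cultures are dosed from plating through 12 days, with compound renewed at media changes.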

[17] = UKN2_HCS_IMR90_neural_migration: University of Konstanz (UKN) Leist Lab Neural Crest Cell Migration Assay in human induced IMR90 Pluripotent Stem Cells (UKN2) (AID 2284204); settings: actives raise or lower the signal
Procedure, shortened: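 Stopper-exclusion migration (cMINC), human iPSC-derived neural crest cells; N2-S + EGF/FGF; compound added 24 h post-stopper removal, 24 h exposure. Readout: calcein-AM/Hoechst 30 min, HCS fluorescence imaging; bidirectional fitting, DMSO baseline.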

[18] = IUF_NPC1b_proliferation_BrdU_72hr: Leibniz Research Institute for Environmental Medicine (IUF) 72-hour Neural Progenitor Cell Bromodeoxyuridine (BrdU) Proliferation Assay (NPC1b) (AID 2284207)
Procedure, shortened: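 Luminescent BrdU ELISA measured DNA synthesis during the last 16 h of a 72 h exposure of primary human neural progenitor spheres grown with EGF and FGF. Signal was fitted relative to DMSO controls.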

[19] = IUF_NPC1a_proliferation_area_72hr: Leibniz Research Institute for Environmental Medicine (IUF) 72-hour Neural Progenitor Cell Proliferation Area Assay (NPC1a) (AID 2284208)
Procedure, shortened: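 Proliferation read as increase in sphere area by phase-contrast imaging over 72 h continuous compound exposure (no renewal) of hNPC spheres grown with EGF/FGF at 37C, 5% CO2. Growth-factor withdrawal served as positive control; DMSO as baseline.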

[20] = IUF_NPC1_viability_72hr: Viability Assessment at 72 hours in the Leibniz Research Institute for Environmental Medicine (IUF) Neural Progenitor Cell Proliferation Assay (NPC1) (AID 2284209)
Procedure, shortened: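 Three-day continuous exposure of human neural progenitor spheres under EGF/FGF-driven proliferation; cell viability scored by alamar blue signal versus DMSO.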

[21] = CCTE_Mundy_HCI_Cortical_Synap_Neur_Matur_NeuriteSpotCountPerNeuriteLength: CCTE's Synaptogenesis and Neurite Maturation Assay in rat cortical cells for Neurite Spot Count per Neurite Length, Mundy Lab (AID 2284210)
Procedure, shortened: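 Read-out: synaptophysin puncta counted along MAP2-stained neurites, normalised to neurite length, by automated high-content imaging. Rat cortical cells; AraC DIV 5; chemical dosing DIV 7; termination DIV 12. DMSO baseline.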

[22] = CCTE_Mundy_HCI_Cortical_Synap_Neur_Matur_BPCount: CCTE's Synaptogenesis and Neurite Maturation Assay in rat cortical cells for Branch Point Count, Mundy Lab (AID 2284211)
Procedure, shortened: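 In this multiplexed morphology assay, cortical cells from rat receive chemicals at DIV 7 and are fixed at DIV 12, then immunostained and imaged; branch points are counted, with DMSO as baseline.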

[23] = CCTE_Mundy_HCI_Cortical_NOG_NeuriteCount: CCTE's Neurite Outgrowth Assay in rat cortical cells for Neurite Count, Mundy Lab (AID 2284212);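 also: cells fixed about two days after chemical exposure began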
Procedure, shortened: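 Rat cortical primary cells; compound added 2 h post-plating, 1/10 dilution of working solution. Anti-betaIII-tubulin/AF488 ICC; ArrayScan neurite count vs DMSO.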

## Cn1nc(C(F)(F)F)c(CS(=O)(=O)C2=NOC(C)(C)C2)c1OC(F)F
[1]
  AC50: 91.6 µM (active)
[2]
  AC50: 73.6 µM (active)
[3]
  outcome: inactive
[4]
  AC50: 87.5 µM (active)
[5]
  outcome: inactive
[6]
  outcome: inactive
[7]
  outcome: inactive
[8]
  AC50: 50 µM (active)
[9]
  AC50: 31.2 µM (active)
[10]
  outcome: inactive
[11]
  AC50: 50 µM (active)
[12]
  outcome: inactive
[13]
  AC50: 80.6 µM (active)
[14]
  AC50: 68.9 µM (active)
[15]
  outcome: inactive
[16]
  AC50: 32.7 µM (active)
[17]
  outcome: inactive
[18]
  outcome: inactive
[19]
  AC50: 22.1 µM (active)
[20]
  outcome: inactive
[21]
  outcome: inactive
[22]
  AC50: 15.1 µM (active)
[23]
  AC50: 84.9 µM (active)
